Test results from PubChem BioAssay (Tox21).
Several values for one entry are separate records, joined by “and”; a condition that tells them apart may be missing. Equal values may be shown once. Inconclusive results are not listed. Where a call stands in place of a potency, no number is given. Activity calls are given as the source filed them. Calls follow the shape of the dose curve; as a rule, active = well fitted curve in the direction sought with a large enough effect in the repeat runs; inconclusive = weak or mixed curves; inactive = no such curve, though single readings can be large; an effect the other way counts as inactive or inconclusive.
Potency is read from the fitted curve at half-maximal effect.

Test: qHTS assay to identify small molecule antagonists of the glucocorticoid receptor (GR) signaling pathway - cell viability counter screen (AID 720693); also: nearly all actives have a fitted effect of over 55% in size
Conditions: GR-bla HeLa viability, CellTiter-Glo luminescence, 18 h, with 5 nM dexamethasone present; series mostly up to 58.5 µM
In the case of `C=CC(=O)NCNC(=O)C=C`, the Potency is reported as “inactive”.
With `CCOS(C)(=O)=O` the Potency was “inactive”.
In the case of `O=C(O)c1ccccc1C(=O)Nc1cccc2ccccc12`, the Potency is reported as “inactive”.
With `C[C@H]1CNCCc2ccc(Cl)cc21` the Potency was “inactive”.
For `Cc1ccccc1C(=O)Nc1cccc(OC(C)C)c1`, the Potency was “inactive”.
With `O=C(OC1CCCCC1)c1ccccc1C(=O)OC1CCCCC1` the Potency was “inactive”.
In the case of `COC(N)=O`, the Potency is reported as “inactive”.
In the case of `NC(=O)CI`, the Potency is reported as “inactive”.
With `C=CCN1CC[C@]23c4c5ccc(O)c4O[C@H]2C(=O)CC[C@@]3(O)[C@H]1C5` the Potency was “inactive”.
With `CC(C)O.CC(C)O.OCCN(CCO)CCO.OCCN(CCO)CCO.[Ti]` the Potency was “inactive”.
For `ClCCCCBr`, the Potency was “inactive”.
For `CCOC(=O)COc1cc(-c2nn(C)c(OC(F)F)c2Cl)c(F)cc1Cl`, the Potency was “inactive”.
With `C=CC(=O)OC` the Potency was “inactive”.
In the case of `O=C(CBr)c1ccccc1`, the Potency is reported as “inactive”.
In the case of `CC(C)(CCl)C(=O)Cl`, the Potency is reported as “inactive”.
With `Nc1ccc([N+](=O)[O-])cc1[N+](=O)[O-]` the Potency was “inactive”.
With `COC1=CC(=O)O[C@@H](CCc2ccccc2)C1` the Potency was “inactive”.
For `Cc1c(F)c(F)c(COC(=O)C2C(/C=C(\Cl)C(F)(F)F)C2(C)C)c(F)c1F` (stereo not given), the Potency was “inactive”.
For `CS/C(C)=N/OC(=O)N(C)SN(C)C(=O)O/N=C(\C)SC`, the Potency was “inactive”.
With `CCc1ccc(C(=O)NN(C(=O)c2cc(C)cc(C)c2)C(C)(C)C)cc1` the Potency was “inactive”.
For `CCOC(=O)C(Cl)C(C)=O` (stereo not given), the Potency was “inactive”.
With `CCCCCC[N+](=O)[O-]` the Potency was “inactive”.
For `CC(c1ccc(O)cc1)(c1ccc(O)cc1)c1ccc(O)cc1`, the Potency was “inactive”.
With `CCCN(CCC)c1c([N+](=O)[O-])cc(S(C)(=O)=O)cc1[N+](=O)[O-]` the Potency was “inactive”.
In the case of `COc1cc(Cl)c(OC)cc1Cl`, the Potency is reported as “inactive”.
For `O=[N+]([O-])c1ccc(F)c([N+](=O)[O-])c1`, the Potency was “inactive”.
For `NCCCNCCCN`, the Potency was “inactive”.
For `C/C(=C\c1ccccc1)[N+](=O)[O-]`, the Potency was 17.4 µM (active).
In the case of `Brc1ccc(Oc2ccccc2)cc1`, the Potency is reported as “inactive”.
For `CC(Cl)Cl`, the Potency was “inactive”.
In the case of `O=NN1CCNCC1`, the Potency is reported as “inactive”.
With `C=CC(=O)OCCCCO` the Potency was “inactive”.
For `O=C1CN=C(c2ccccc2)c2cc(Cl)ccc2N1CC1CC1`, the Potency was “inactive”.
For `CCOP(=S)(OCC)SCn1nnc2ccccc2c1=O`, the Potency was “inactive”.

Test: qHTS assay for identifying genotoxic compounds that show differential cytotoxicity against isogenic chicken DT40 cell lines with known DNA damage response pathways - Rev3 mutant cell line (AID 743014); also: nearly all actives have a fitted effect of over 55% in size
Conditions: chicken DT40 Rev3-/- viability, CellTiter-Glo, 40 h; series mostly up to 68.4 µM
With `O=C(O)c1ccccc1C(=O)Nc1cccc2ccccc12` the Potency was 54.5 µM (active).
With `C[C@H]1CNCCc2ccc(Cl)cc21` the Potency was 13.3 µM (active).
For `Cc1ccccc1C(=O)Nc1cccc(OC(C)C)c1`, the Potency was 30.6 µM (active).
With `O=C(OC1CCCCC1)c1ccccc1C(=O)OC1CCCCC1` the Potency was 22.9 µM (active).
For `NC(=O)CI`, the Potency was “inactive”.
In the case of `C=CCN1CC[C@]23c4c5ccc(O)c4O[C@H]2C(=O)CC[C@@]3(O)[C@H]1C5`, the Potency is reported as “inactive”.
For `CC(C)O.CC(C)O.OCCN(CCO)CCO.OCCN(CCO)CCO.[Ti]`, the Potency was “inactive”.
In the case of `ClCCCCBr`, the Potency is reported as “inactive”.
In the case of `CCOC(=O)COc1cc(-c2nn(C)c(OC(F)F)c2Cl)c(F)cc1Cl`, the Potency is reported as “inactive”.
In the case of `C=CC(=O)OC`, the Potency is reported as “inactive”.
For `O=C(CBr)c1ccccc1`, the Potency was 61.5 µM (active).
With `Nc1ccc([N+](=O)[O-])cc1[N+](=O)[O-]` the Potency was 53.1 µM (active).
For `COC1=CC(=O)O[C@@H](CCc2ccccc2)C1`, the Potency was “inactive”.
With `Cc1c(F)c(F)c(COC(=O)C2C(/C=C(\Cl)C(F)(F)F)C2(C)C)c(F)c1F` (stereo not given) the Potency was “inactive”.
For `CS/C(C)=N/OC(=O)N(C)SN(C)C(=O)O/N=C(\C)SC`, the Potency was 17.2 µM (active).
For `CCc1ccc(C(=O)NN(C(=O)c2cc(C)cc(C)c2)C(C)(C)C)cc1`, the Potency was 27.3 µM (active).
For `CC(c1ccc(O)cc1)(c1ccc(O)cc1)c1ccc(O)cc1`, the Potency was 38.6 µM (active).
In the case of `CCCN(CCC)c1c([N+](=O)[O-])cc(S(C)(=O)=O)cc1[N+](=O)[O-]`, the Potency is reported as “inactive”.
For `COc1cc(Cl)c(OC)cc1Cl`, the Potency was “inactive”.
For `O=[N+]([O-])c1ccc(F)c([N+](=O)[O-])c1`, the Potency was “inactive”.
For `NCCCNCCCN`, the Potency was 55.3 µM (active).
For `C/C(=C\c1ccccc1)[N+](=O)[O-]`, the Potency was 4.33 µM (active).
In the case of `Brc1ccc(Oc2ccccc2)cc1`, the Potency is reported as “inactive”.
In the case of `CC(Cl)Cl`, the Potency is reported as “inactive”.
In the case of `O=NN1CCNCC1`, the Potency is reported as “inactive”.
For `O=C1CN=C(c2ccccc2)c2cc(Cl)ccc2N1CC1CC1`, the Potency was 29.8 µM (active) and 64.2 µM (active).
In the case of `CCOP(=S)(OCC)SCn1nnc2ccccc2c1=O`, the Potency is reported as 7.7 µM (active).

Test: qHTS assay for identifying genotoxic compounds that show differential cytotoxicity against isogenic chicken DT40 cell lines with known DNA damage response pathways - Rad54/Ku70 mutant cell line (AID 743015); also: nearly all actives have a fitted effect of over 60% in size
Conditions: DT40 Rad54/Ku70 mutant viability, CellTiter-Glo, 40 h; series mostly up to 66.8 µM
For `C=CC(=O)NCNC(=O)C=C`, the Potency was 61 µM (active).
For `CCOS(C)(=O)=O`, the Potency was “inactive”.
With `Cc1ccccc1C(=O)Nc1cccc(OC(C)C)c1` the Potency was 48.6 µM (active).
For `O=C(OC1CCCCC1)c1ccccc1C(=O)OC1CCCCC1`, the Potency was 25.7 µM (active).
In the case of `COC(N)=O`, the Potency is reported as “inactive”.
In the case of `C=CCN1CC[C@]23c4c5ccc(O)c4O[C@H]2C(=O)CC[C@@]3(O)[C@H]1C5`, the Potency is reported as “inactive”.
For `CC(C)O.CC(C)O.OCCN(CCO)CCO.OCCN(CCO)CCO.[Ti]`, the Potency was “inactive”.
With `ClCCCCBr` the Potency was “inactive”.
With `CCOC(=O)COc1cc(-c2nn(C)c(OC(F)F)c2Cl)c(F)cc1Cl` the Potency was 43.3 µM (active).
For `C=CC(=O)OC`, the Potency was “inactive”.
In the case of `CC(C)(CCl)C(=O)Cl`, the Potency is reported as “inactive”.
With `Nc1ccc([N+](=O)[O-])cc1[N+](=O)[O-]` the Potency was 66.8 µM (active).
In the case of `CS/C(C)=N/OC(=O)N(C)SN(C)C(=O)O/N=C(\C)SC`, the Potency is reported as 15.4 µM (active).
For `CCc1ccc(C(=O)NN(C(=O)c2cc(C)cc(C)c2)C(C)(C)C)cc1`, the Potency was 27.3 µM (active).
For `CCOC(=O)C(Cl)C(C)=O` (stereo not given), the Potency was “inactive”.
In the case of `CC(c1ccc(O)cc1)(c1ccc(O)cc1)c1ccc(O)cc1`, the Potency is reported as 54.5 µM (active).
With `O=[N+]([O-])c1ccc(F)c([N+](=O)[O-])c1` the Potency was “inactive”.
With `NCCCNCCCN` the Potency was 62.1 µM (active).
For `C/C(=C\c1ccccc1)[N+](=O)[O-]`, the Potency was 4.33 µM (active).
In the case of `CC(Cl)Cl`, the Potency is reported as “inactive”.
For `O=NN1CCNCC1`, the Potency was “inactive”.
With `C=CC(=O)OCCCCO` the Potency was 61.1 µM (active).
For `O=C1CN=C(c2ccccc2)c2cc(Cl)ccc2N1CC1CC1`, the Potency was 26.6 µM (active).
With `CCOP(=S)(OCC)SCn1nnc2ccccc2c1=O` the Potency was 9.69 µM (active).
